# The sample as a whole holds a higher share of hits than the screen did.
# GluA2 TARP mod – modulators of GluA2-stargazin AMPA receptor complexes, primary screen, cell-based, membrane potential dye | calls only at 30 µM | 3.5% of 40,000 active | HEK293 GluA2+stargazin, membrane potential dye (FDSS), glutamate EC50; hits were called plate by plate, in both directions;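 active = any of four per-well response measures lying three or more SD from its plate-wide compound average, in either direction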
# Target sequence (O88602 whole entry, looked up): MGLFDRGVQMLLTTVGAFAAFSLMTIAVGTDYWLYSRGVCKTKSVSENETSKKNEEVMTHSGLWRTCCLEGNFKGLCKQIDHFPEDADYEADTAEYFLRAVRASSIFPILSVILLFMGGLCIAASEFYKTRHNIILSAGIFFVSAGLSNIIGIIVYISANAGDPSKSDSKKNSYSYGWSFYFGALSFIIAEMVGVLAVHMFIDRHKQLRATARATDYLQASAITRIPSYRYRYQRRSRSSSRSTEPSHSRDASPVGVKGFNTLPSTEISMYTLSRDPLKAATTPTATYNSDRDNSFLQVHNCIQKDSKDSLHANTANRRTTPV
# Target sequence (P19491 whole entry, looked up): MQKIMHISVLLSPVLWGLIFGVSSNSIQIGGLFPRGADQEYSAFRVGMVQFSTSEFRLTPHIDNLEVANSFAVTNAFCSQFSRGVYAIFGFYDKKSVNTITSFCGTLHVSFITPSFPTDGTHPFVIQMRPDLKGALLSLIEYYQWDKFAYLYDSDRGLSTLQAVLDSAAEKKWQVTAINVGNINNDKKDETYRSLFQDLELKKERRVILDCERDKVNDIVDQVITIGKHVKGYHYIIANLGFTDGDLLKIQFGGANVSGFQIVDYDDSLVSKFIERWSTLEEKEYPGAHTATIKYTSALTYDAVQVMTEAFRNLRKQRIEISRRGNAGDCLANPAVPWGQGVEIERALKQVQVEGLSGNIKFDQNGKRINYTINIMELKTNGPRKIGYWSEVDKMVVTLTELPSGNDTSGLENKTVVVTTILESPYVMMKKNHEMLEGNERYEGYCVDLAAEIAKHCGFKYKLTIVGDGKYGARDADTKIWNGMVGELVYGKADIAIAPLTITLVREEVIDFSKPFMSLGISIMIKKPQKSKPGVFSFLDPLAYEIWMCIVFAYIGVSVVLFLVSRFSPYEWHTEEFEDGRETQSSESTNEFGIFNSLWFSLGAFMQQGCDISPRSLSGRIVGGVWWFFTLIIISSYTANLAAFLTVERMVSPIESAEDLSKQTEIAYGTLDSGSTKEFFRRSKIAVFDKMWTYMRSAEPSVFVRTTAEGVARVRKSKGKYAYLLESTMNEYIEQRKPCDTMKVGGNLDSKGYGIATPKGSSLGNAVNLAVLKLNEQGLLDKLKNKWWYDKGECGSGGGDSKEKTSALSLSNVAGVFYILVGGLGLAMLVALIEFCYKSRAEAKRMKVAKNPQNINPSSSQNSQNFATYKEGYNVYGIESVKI
# GIRK2 activator – activators of NPY4-receptor-primed GIRK2 channels, summary, cell-based, HEK293, thallium flux; G protein-activated inward rectifier potassium channel 2 (Homo sapiens), P48051; HEK293 GIRK2/NPY4 cells, thallium flux fluorescence; activation (% efficacy), % for hits at 37.5 µM; 34,000 tested, under 10 active; AID 1259324, 2017;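 active = primary screen hit, no activity in plain HEK293 cells, and in GIRK2-only cells above 5% efficacy rising with concentration; inactive = the rest, including fluorescent compounds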;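 also: efficacy is normalized control-subtracted fluorescence 15 s after thallium addition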
# Numbers without * were called inactive; i = inactive; nt = not tested or not shown; + = active, no number; ! = a repeat was not active.
SMILES,GluA2 TARP mod,GIRK2 activator
O=C(NCc1ccc2c(c1)OCO2)C(=O)NCC(c1cccc2ccccc12)N1CCCC1 (stereo not drawn),nt,i
O=C(Nc1sc2ccccc2c(=O)c1-c1ccc(Br)cc1)c1ccco1,i,i
O=C(CS(=O)(=O)Cc1ccccc1)N1CCN(c2nc3c(Cl)cccc3s2)CC1,+,i
O=C(CSc1ncnc2[nH]ncc12)c1ccc(-c2ccccc2)cc1,i,nt
Cc1nn(C2CCS(=O)(=O)C2)c2nc(-c3cccs3)cc(C(=O)Nc3ccc(F)cc3)c12 (stereo not drawn),i,i
Cc1ccc(C(CNC(=O)Cc2cccc3ccccc23)N(C)C)cc1 (stereo not drawn),+,i
Cc1cccc(NC(=O)CC2SC(=O)N(CC(=O)c3ccccc3)C2=O)c1 (stereo not drawn),+!,i
O=C(NCc1cccc2ccccc12)N(CCc1ccccc1)Cc1ccccn1,+,i
CSc1ccccc1C(=O)Nc1ccc2c(c1)CN(C(=O)c1ccco1)CC2,i,i
COC(=O)N1CCC(CNC(=O)COc2cccc(OC)c2)CC1,nt,i
COc1cccc(COC(=O)c2nnn(-c3ccc(C)cc3)c2C)c1,+,nt
CN(C)C(CNC(=O)Cc1cccc2ccccc12)c1ccc(F)cc1 (stereo not drawn),i,nt
O=C(NCC(O)(c1ccco1)C1CC1)c1ccccc1C(F)(F)F (stereo not drawn),i,i
COc1ccc(C(=O)NNC(=O)c2cccn(Cc3ccc(F)cc3)c2=O)c(OC)c1,i,i
COc1cccc(C(CNC(=O)c2ccccc2Br)N2CCOCC2)c1 (stereo not drawn),i,i
COc1cccc2sc(N(CCN(C)C)C(=O)c3cc(C)n(C)n3)nc12,+,i
COc1ccc2c(=O)c(-c3ccccc3OC)coc2c1,+,i
Cc1cc(O)c(C(c2ccccc2)c2c(O)cc(C)[nH]c2=O)c(=O)[nH]1,i,i
COc1ccc(OCCN2CC(=O)N(c3ccccc3)C3CS(=O)(=O)CC32)cc1 (stereo not drawn),i,i
COCCCn1c(SCc2nc(-c3ccc(Cl)cc3)no2)nc2ccccc2c1=O,i,i
O=C(/C=C/c1ccc2c(c1)OCO2)Nc1ccc2c(c1)CN(C(=O)C1CC1)CC2,i,i
Cc1nc2c(c(=O)c3ccccc3n2C)c(=O)n1-c1ccccc1,i,nt
COc1ccc(NC(=O)CN2CCCN(Cc3cc(C)ccc3C)S2(=O)=O)c(OC)c1,i,i
CC(=O)Nc1ccc(NC(=O)Cc2csc(NC(=O)c3ccc(=O)[nH]c3)n2)cc1,i,i
COc1ccc(CCNC(=O)c2ccc(=O)n(Cc3ccc(F)cc3)n2)cc1OC,i,i
SMILES,GluA2 TARP mod,GIRK2 activator
Cn1c(=O)c2c(nc3n2CC(c2ccc(F)cc2)=NN3CCN2CCOCC2)n(C)c1=O,+,i
COc1ccccc1-c1nnc2ccc(OCCNC(=O)Nc3ccccc3)nn12,i,i
CCn1ccnc1N1CCN(C(=O)Cc2cccs2)CC1,nt,i
COc1cccc(C(=O)Nc2nc3ncccc3cc2-c2ccccc2)c1,+,i
N#C/C(=C\N1CCN(Cc2ccc3c(c2)OCO3)CC1)C(=O)NCc1ccccc1,i,i
O=C(Nc1ccc(Br)cc1)c1ccc(=O)n(Cc2cccc([N+](=O)[O-])c2)c1,+,i
COc1ccccc1C1C(C(=O)Nc2cccc(C(F)(F)F)c2)=C(C)NC2=C1C(=O)CC(C)(C)C2 (stereo not drawn),i,nt
CCCCN1CC(c2nc3ccccc3n2CCOc2cccc(C)c2)CC1=O (stereo not drawn),+,nt
O=C1CC(c2nc3ccccc3n2Cc2c(F)cccc2Cl)CN1Cc1ccccc1 (stereo not drawn),+,nt
CCCc1ccc(S(=O)(=O)NCC2CCN(C3CCCC3)CC2)cc1,+,nt
CCOc1ccc(C(C)C)cc1S(=O)(=O)NCCOc1ccc(-c2ccccc2)nn1,+,i
Cc1cc(C(=O)Nc2ccc3c(c2)OCC(C)(C)C(=O)N3C)c(C)o1,i,i
COc1ccc(CCS(=O)(=O)NCC2CCN(C)CC2)cc1,i,i
O=C(Nc1ccc(F)c(F)c1)c1csc(NS(=O)(=O)c2cccs2)n1,i,i
COc1ccc2nc(-c3cccc(NC(=O)Nc4ccc(F)cc4)c3)cn2n1,+,i
CSCCC(C)(O)CNC(=O)c1cc2ccccc2oc1=O (stereo not drawn),i,i
Cn1nc(CNC(=O)c2ccccc2C(=O)c2ccccc2)c2ccccc2c1=O,i,i
O=C1Cc2cc(NC(=O)Nc3ccc4c(c3)OCO4)ccc2N1,i,i
COc1ccc(S(=O)(=O)Nc2nc(CCC(=O)Nc3ccc(C(C)C)cc3)cs2)cc1,i,i
COC(=O)c1sccc1NC(=O)CN1CCCN(Cc2ccccc2)S1(=O)=O,i,nt
Cc1ccc2oc(C(=O)Nc3ccccc3[N+](=O)[O-])c(C)c2c1,i,nt
CC(C)n1nccc1-c1nnc(NC(=O)C2COc3ccccc3O2)o1 (stereo not drawn),i,i
CN(C)CCN(C(=O)CCCS(=O)(=O)c1ccc(F)cc1)c1nc2ccccc2s1,i,nt
O=S(=O)(NCC(O)c1ccc(C(F)(F)F)cc1)c1ccc(OC(F)(F)F)cc1 (stereo not drawn),+,nt
Cc1nc(NCCNC(=O)c2ncccn2)cc(N2CCOCC2)n1,+,i
SMILES,GluA2 TARP mod,GIRK2 activator
Cc1ccnc(Nc2ccc(NCCNC(=O)c3cccc(C(F)(F)F)c3)nn2)c1,nt,i
CCNc1cc(NCCNC(=O)c2ncccn2)nc(C)n1,+,i
O=C(Nc1ccc2c(c1)CN(C(=O)c1ccccc1)CC2)C1CC(=O)N(c2ccc(F)cc2)C1 (stereo not drawn),i,i
COCCCNC(=O)C(=O)Nc1ccc([N+](=O)[O-])cc1,+,nt
Cc1nc(Sc2nc(C)nc3sc4c(c23)CCC4)c2c3c(sc2n1)CCC3,i,nt
CN(C)CCN(C(=O)c1ccn(C)n1)c1nc2ccc(Cl)cc2s1,+,i
Cc1cc(C)cc(-n2ccnc(SCC(=O)Nc3c(C)cc(C)cc3C)c2=O)c1,+,nt
Cn1c(=O)c2c(nc(N3CCOCC3)n2CCCc2ccccc2)n(C)c1=O,i,nt
Cc1cnn(C)c1C(=O)Nc1nnc(-c2ccnn2C)o1,i,i
O=C(NCc1ccsc1)c1ccc2c(c1)OCO2,i,i
COc1cc2cc(CNc3ccccc3)c(=O)n(CC(=O)Nc3cccc(Cl)c3C)c2cc1OC,+,nt
COc1ccc(CNC(=O)C(=O)Nc2ccc3c(c2)N(C(=O)C(C)C)CCC3)cc1,i,i
O=C(Nc1ccc2c(c1)CN(C(=O)C1CC1)CC2)c1ccc2nsnc2c1,+,i
Cc1ccc(S(=O)(=O)CCCC(=O)N(CCN(C)C)c2nc3ccc([N+](=O)[O-])cc3s2)cc1,+,i
O=C(CCCCn1c(=O)[nH]c2ccccc2c1=O)NC1CCCCC1,i,i
CCCNC(=O)Cn1nc(-c2ccco2)c2sc(N3CCCCC3)nc2c1=O,i,i
CCCNC(=O)c1ccc(Cn2c(SCC(=O)NC(C)C)nc3ccccc3c2=O)cc1,i,i
COc1ccc(Cl)cc1C(=O)NCC#CCN1CCc2ccccc2C1,i,i
COc1cc([N+](=O)[O-])cc2sc(NC(=O)c3ccno3)nc12,+,i
COc1ccc(S(=O)(=O)N2CCCc3cc(N)ccc32)cc1,i,nt
CCOCCCn1c(SCc2nc(-c3ccc(F)cc3)no2)nc2ccccc2c1=O,i,i

# Bioassay records from PubChem BioAssay.
